# Experimental data: PubChem BioAssay AID2384 (Southern Research Specialized Biocontainment Screening …, 2010)
# About 1,100 (48%) of roughly 2,300 compounds were called active. The rule behind the calls is not given here. The set was probably picked from earlier hits. The list shows a part of the results. Entries with a potency or affinity are not part of this list.
# Assay: S. typhi counter-screen signal inhibition – fluorescence, 4 h, counter-screen for PhoP regulon inhibitor project, dose response (AID 2384)
# Details: S. typhi GFP reporter counter-screen; series mostly up to 150 µM; inhibition: at the top concentration
row,SMILES,inhibition
1,N#C/C(=C\c1ccc[nH]1)C(=O)NC1CC1,4.86% (inactive)
2,O=c1c2ccccc2nc2n1CCc1c-2[nH]c2ccccc12,2.11% (inactive)
3,CC1(C)Oc2ccc3ccc(=O)oc3c2/C(=C/NCCN/C=C2\C(=O)C(C)(C)Oc3ccc4ccc(=O)oc4c32)C1=O,0.81% (inactive)
4,CC1CCN(C(=O)CSc2nnc(Cc3cc(=O)[nH]c(=O)[nH]3)n2-c2ccc(Cl)cc2)CC1,-0.09% (inactive)
5,Cn1nnnc1SCC(=O)Nc1ccccc1-c1ccccc1,8.28% (inactive)
6,CCOC(=O)N1CCC(=NNc2ccnc3cc(Cl)ccc23)CC1,39.4% (inactive)
7,Cn1c(CCN2CCN(c3ccccn3)CC2)nc2cc(NC(=O)COc3ccccc3)ccc21,13.6% (inactive)
8,O=C(c1ccc2c(c1)[nH]c(=S)n1c3ccccc3nc21)N1CCN(c2cccc(Cl)c2)CC1,18.8% (inactive)
9,Cn1cnnc1SCC(=O)Nc1ccc2nc(SCc3ccccc3)sc2c1,13.9% (inactive)
10,COC(=O)CC1C(=O)NCCN1C(=O)CSc1nc2ccc([N+](=O)[O-])cc2s1 (stereo not given),16.1% (inactive)
11,C(=N\Nc1nc2ccccc2[nH]1)/c1ccc2ncccc2c1,-2.51% (inactive)
12,O=C(CSc1ccccn1)N/N=C/c1c[nH]c2ccccc12,35.6% (inactive)
13,CCN1C(=O)N/C(=C/c2cc(C)n(Cc3ccccc3)c2C)C1=O,-15.1% (inactive)
14,Cc1cccc(OCC(=O)Nc2nonc2NC(=O)COc2cccc(C)c2)c1,13.2% (inactive)
15,CC(=O)Nc1ccc(NC(=O)CSc2ccc(-c3ccco3)nn2)cc1,1.22% (inactive)
16,O=C(c1cc2c(s1)-c1ccccc1S(=O)(=O)C2)N1CCN(Cc2ccccc2)CC1,0.12% (inactive)
17,CN1CCN(c2ccccc2NC(=O)c2sc3ccccc3c2Cl)CC1,-21.8% (inactive)
18,Cc1cc(C=O)c(O)cc1O,36.2% (inactive)
19,O=C(NCc1ccccc1)c1ccc(CNc2c(N3CCCC3)c(=O)c2=O)cc1,-5.91% (inactive)
20,COc1ccc(NC(=O)Cn2c(=O)oc3cc(S(=O)(=O)N4CCCC4)ccc32)c(OC)c1,-15.4% (inactive)
21,NC1=NC(c2cccc(O)c2)n2c(nc3ccccc32)N1 (stereo not given),-22.2% (inactive)
22,NC1=NC2(CCCCC2)n2c(nc3ccccc32)N1,34.6% (inactive)

row,SMILES,inhibition
1,CCOC(=O)c1cnn2c1[nH]c(=O)c1ccccc12,-7.64% (inactive)
2,NC(=O)c1cc(S(=O)(=O)Nc2cccc(F)c2)co1,7.62% (inactive)
3,COC(=O)c1cc2nc(-c3ccccc3)cc(C)n2n1,1.02% (inactive)
4,CNc1ccc(SC#N)cc1,2.34% (inactive)
5,CCOC(=O)Cc1nn(C)c(=O)c2ccccc12,-3.49% (inactive)
6,O=S1(=O)CC=C(CSc2nc3ccccc3[nH]2)C1,-15.2% (inactive)
7,CC(=O)N1CSCC1C(=O)N1CCN(c2ccc(N3CCOCC3)nn2)CC1 (stereo not given),-16.5% (inactive)
8,CCOC(=O)C(NC(C)=O)(Nc1cccc(F)c1)C(F)(F)F (stereo not given),-29.5% (inactive)
9,O=C(NC1(C(F)(F)F)C(=O)Nc2c1c(=O)[nH]c(=O)n2-c1ccccc1)c1ccncc1 (stereo not given),-4% (inactive)
10,C=CCn1c(C)c(C(C)=O)c(N2CCCC2)nc1=S,11.6% (inactive)
11,NC(=O)CN1N=C(c2cc(Cl)sc2Cl)CSC1=O,14.5% (inactive)
12,COCCN1CC(=O)N2C(c3cccc(OC)c3)c3[nH]c4ccccc4c3C[C@H]2C1=O (stereo not given in full),-10.6% (inactive)
13,N=c1c(C(=O)NCC2CCCO2)cc2c(=O)n3ccccc3nc2n1Cc1ccc(Cl)cc1 (stereo not given),24.5% (inactive)
14,COc1ccc(C)cc1NC(=O)C1CCN(S(=O)(=O)c2c(C)noc2C)CC1,8.55% (inactive)
15,CCOc1ccccc1-c1cc(-c2ccccc2)nc2c1c(=O)n(C)c(=O)n2C,2.64% (inactive)
16,COc1cccc(C(c2c(C)[nH]n(-c3ccccc3)c2=O)c2c(C)[nH]n(-c3ccccc3)c2=O)c1O,14.5% (inactive)
17,O=C(NCc1ccco1)C1CCN(C(=O)c2cc3sccc3n2Cc2ccc(Cl)cc2)CC1,4.77% (inactive)
18,Nc1nc(SCC(=O)N2CCCC2)[nH]c(=O)c1NC(=O)c1cccs1,17.8% (inactive)
19,Clc1ccc(OCc2nc(-c3ccc(Br)o3)no2)cc1,-18.3% (inactive)
20,CCOc1ccc(-c2ccc(SCC(=O)N3CCOCC3)nn2)cc1,-7.13% (inactive)
21,NC(=O)c1ccc[n+]([C@H]2O[C@@H](COP(=O)([O-])OP(=O)(O)OC[C@H]3O[C@@H](n4cnc5c(N)ncnc54)[C@H](O)[C@@H]3O)[C@H](O)[C@@H]2O)c1,-10.8% (inactive)
22,CN1CCCN(C(=O)COc2ccc(F)cc2Cl)CC1,0.57% (inactive)

row,SMILES,inhibition
1,Cc1cc(NC(=O)COC(=O)c2cccc(S(=O)(=O)N(C)C3CCCCC3)c2)no1,-11.6% (inactive)
2,COC(=O)c1sccc1NC(=S)NCc1ccc(Cl)cc1,33.3% (inactive)
3,COC(=O)CNc1n[nH]c(=S)[nH]c1=O,26.9% (inactive)
4,NC1=C(Br)C(=O)c2ccccc2C1=O,22.2% (inactive)
5,C/[N+]([O-])=C1\Cc2ccccc2C1=O,-21.2% (inactive)
6,Clc1ccc2c(NCc3ccccn3)ccnc2c1,-0.79% (inactive)
7,O=C(NCc1cccs1)C(=O)NCC(c1ccco1)N1CCN(c2ccc(F)cc2)CC1 (stereo not given),1.68% (inactive)
8,CCC(=O)N1CCc2cc(S(=O)(=O)NCCCN3CCN(Cc4ccccc4)CC3)ccc21,-9.6% (inactive)
9,COc1ccc(NC(=O)C(Cc2ccccc2)n2cccc2)cc1 (stereo not given),9.62% (inactive)
10,CC(C)NC(=O)c1cc(-c2ccc(Br)cc2)on1,10.1% (inactive)
11,CC(=O)NCc1ccc(C(=O)CCl)cc1,18.7% (inactive)
12,Cc1c(C)n(C)c2ccc(C(=O)NCc3cccs3)cc12,-3.78% (inactive)
13,O=C(NCCCN1CCOCC1)C(C(=O)c1ccccc1)n1ccccc1=O (stereo not given),2.1% (inactive)
14,COc1ccc(Cl)cc1NC(=O)CCN1CCOCC1,13.3% (inactive)
15,CCCC1(c2ccccc2)NC(=O)N(CC(=O)Nc2cc(S(=O)(=O)N3CCOCC3)ccc2Cl)C1=O (stereo not given),-4.71% (inactive)
16,Cc1ccc(C)c(NC(=O)CSc2nnc([C@@H](N)Cc3c[nH]c4ccccc34)o2)c1,33.6% (inactive)
17,COc1ccc(C(=O)C2CCN(CC(=O)Nc3cc(C)cc(C)c3)CC2)cc1,26.4% (inactive)
18,COCCNC(=O)c1cccc(OC2CCN(Cc3ccccc3C)CC2)c1,-4.82% (inactive)
19,O=C(O)c1ccc(CSc2nnnn2C2CCCCC2)cc1,-28% (inactive)
20,COCCNC(=O)CN(C(=O)CCC(=O)Nc1ccccn1)c1ccc(F)c(Cl)c1,1.46% (inactive)
21,COCCN1C(=O)C(=O)/C(=C(/O)c2cccc(OC)c2)C1c1ccncc1 (stereo not given),4.45% (inactive)
22,Cc1ccc(CCN2C(=O)CCC2(C)C(=O)NC2CCCC2)cc1 (stereo not given),2.68% (inactive)

row,SMILES,inhibition
1,FC(F)(F)c1ccccc1NC1=NCCC1,7.38% (inactive)
2,CCN(CC)CC#CC(C)OCOCC#CCOC (stereo not given),-8.61% (inactive)
3,Cc1ccc2[nH]cc(CCNC(=O)c3cccnc3)c2c1,-28.4% (inactive)
4,Cc1cc(C)cc(CSc2nnc(C)c(=O)[nH]2)c1,30.6% (inactive)
5,COC(=O)c1cc2ccsc2n1CC(=O)N(C)c1ccccc1,13.3% (inactive)
6,COC(=O)c1c(-c2cccc(C)c2)csc1N,-0.42% (inactive)
7,COc1c(Br)cc2c(C)c(C(=O)N3CCOCC3)oc2c1Br,-36.3% (inactive)
8,Cn1c(=O)cc(SCC(=O)N2CCN(C3CCCCC3)CC2)c2ccccc21,9.71% (inactive)
9,COc1ccccc1C(=O)N1CC2(C)CC1CC(C)(C)C2 (stereo not given),-20.3% (inactive)
10,NC(=O)COc1c(-c2ccco2)oc2ccccc2c1=O,-26% (inactive)
11,O=C(NCc1ccc2c(c1)OCO2)c1ccc2c(c1)C(=O)N(Cc1cccnc1)C2=O,4.44% (inactive)
12,Cc1ncc(CC(=O)n2cc(C(=O)c3cc(F)ccc3O)cn2)s1,27.9% (inactive)
13,CCC(C)n1c(SCC(=O)NCc2ccco2)nnc1-c1cccc(S(=O)(=O)N2CCOCC2)c1 (stereo not given),3.8% (inactive)
14,COc1cc(C)c(Cl)cc1S(=O)(=O)n1cnc(C)c1,13.2% (inactive)
15,CC1CC(C)CN(C(=O)c2ccc(NC(=O)c3ccc(=O)[nH]c3)cc2)C1 (stereo not given),20% (inactive)
16,COc1cccc(NC(=O)N2CCCC(C(=O)Nc3ccccc3OC)C2)c1 (stereo not given),-26.5% (inactive)
17,COc1ccccc1NC(=O)CSC1CC(=O)N(c2ccc3c(c2)OCO3)C1=O (stereo not given),23.1% (inactive)
18,CN(C)/C=N/c1ncc(C(=O)c2ccc(Cl)cc2)s1,-34.4% (inactive)
19,CCN(CC)CCCCCCCCOC(=O)c1cc(OC)c(OC)c(OC)c1,-0.35% (inactive)
20,CCn1cc(C(=O)NCCc2ccccc2)c(=O)c2cc(F)c(N3CCN(C)CC3)cc21,5.9% (inactive)
21,CSc1ccc(NC(=O)C(C)N2CCN(C)CC2)cc1 (stereo not given),16.4% (inactive)
22,O=C(CCc1nc2ccccc2s1)NC1CCOC1=O (stereo not given),1.3% (inactive)

row,SMILES,inhibition
1,CCOc1ccc2nc(NC(=O)C3=NNC(=O)CC3)sc2c1,4.7% (inactive)
2,CCCCn1cnc2cc(NCc3cccc(OC)c3O)ccc21,18.8% (inactive)
3,Cc1ccc(C)c(SCC(=O)Nc2ccc(S(=O)(=O)Nc3ncccn3)cc2)c1,-5.02% (inactive)
4,Cc1cc(C)c(S(=O)(=O)Nc2cccnc2)c(C)c1,-3.5% (inactive)
5,CCOc1ccccc1NC(=O)NS(=O)(=O)c1ccc(C)cc1,-13% (inactive)
6,COC(=O)NNS(=O)(=O)c1ccc(C)cc1,37.3% (inactive)
7,Cc1cccc(NCN2C(=O)c3ccccc3C2=O)c1,6.6% (inactive)
8,Cc1ccc(S(=O)(=O)NC(C)(C)CSc2nnc(N)s2)cc1,-24.4% (inactive)
9,CC(=O)Nc1ccc(S(=O)(=O)Nc2nc3ccccc3nc2Nc2cccc(S(N)(=O)=O)c2)cc1,-9.28% (inactive)
10,COc1ccc(C(=O)NNS(=O)(=O)c2ccccc2)cc1OC,2.97% (inactive)
11,O=C(COC(=O)CNC(=O)c1ccccc1)Nc1ccc(F)c([N+](=O)[O-])c1,-8.3% (inactive)
12,CCOc1ccc(C2CC(=O)NC(SCC(=O)OC)=C2C#N)cc1 (stereo not given),-12.6% (inactive)
13,COc1cc(S(=O)(=O)N2CCN(C(=O)c3ccco3)CC2)c(OC)cc1C,7.78% (inactive)
14,COc1ccc(-n2nnc3c(SCC(=O)N4CCCc5ccccc54)ncnc32)cc1,-11.9% (inactive)
15,Cc1c(C(=O)N2CCN(Cc3ccccc3)CC2)sc2ncnc(N3CCOCC3)c12,-6.98% (inactive)
16,O=C(Nc1ccccc1)c1cccnc1N1CCOCC1,-26.5% (inactive)
17,CCC(Sc1nccn1C)C(=O)Nc1nnc(C)s1 (stereo not given),-18.7% (inactive)
18,N#Cc1ccc(C2=NC(C(F)(F)F)(C(F)(F)F)c3c(n(Cc4ccco4)c(=O)[nH]c3=O)N2)cc1,-0.36% (inactive)
19,COCCNC(=O)Cn1cnc2c1c(=O)n(C)c(=O)n2C,8.18% (inactive)
20,Cc1[nH]c2ccccc2c1/C=N/Nc1nc2ccccc2[nH]1,11.7% (inactive)
21,Cc1cc(C)c2c(N)c(C(=O)c3ccc(Cl)c(Cl)c3)sc2n1,-3.82% (inactive)
22,O=C(O)c1cccc(NC2=Nc3cccc4cccc2c34)c1,-13.8% (inactive)
